# The sample as a whole holds a higher share of hits than the screen did.
# Cycloheximide cs = counter-screen hit for Shiga toxin inhibitors, cycloheximide | cell reporter, cycloheximide protein synthesis inhibition counterscreen | max response, % | 300,000 tested, 12% active; in the data active means max response mostly above about 13%, no sharp cut-off; inactive means mostly below about 14%; further: read at 38.3 µM for the half of the compounds with a filed dose; 0% is about no effect
# VACV Venus inh = inhibitors of vaccinia virus (Venus reporter) | Potency, µM (series often up to 36.5 µM), for inactives: top-dose activity change, negative = inhibition, most hits filed as inhibitors | 330,000 tested, 0.46% active | AID 720580 | Vaccinia virus Venus reporter expression, fluorescence; calls by dose curve; tested in A549 cells; further: potency means the concentration at half of the fitted maximal effect; on the % scale 0 is the no-effect control and ±100 the full control effect; nearly all actives have a fitted effect of over 30% in size
# Shiga inhibitor = blocks Shiga toxin action in Vero cells; inhibition, % at 38.7 µM; AID 2315; 290,000 tested, 9.2% active; Vero cells, Shiga toxin protein synthesis inhibition reporter; in the data active means inhibition mostly above about 28%, no sharp cut-off; inactive means mostly below about 43%; further: 0% is about no effect
# VACV mCherry inh = vaccinia inhibition (mCherry reporter). Vaccinia virus mCherry reporter infection, fluorescence. Potency, µM (highest dose often 36.5 µM), for the others: top-dose activity change, negative = inhibition, actives largely listed as inhibitors. 310,000 tested, 0.63% active; calls by dose curve; tested in A549 cells; further: potency means the concentration at half of the fitted maximal effect; on the % scale 0 is the no-effect control and ±100 the full control effect; nearly all actives have a fitted effect of over 35% in size
# Lassa entry inh = Lassa virus entry inhibition | Lassa virus pseudotype entry inhibition, cell reporter | 300,000 tested, 1.2% active | Potency, µM (titrated, usually from 37.9 µM), for inactives: top-dose activity change, negative = inhibition, most hits filed as inhibitors; calls by dose curve; tested in HEK293 cells; further: potency means the concentration at half of the fitted maximal effect; on the % scale 0 is the no-effect control and ±100 the full control effect; nearly all actives have a fitted effect of over 50% in size
# MARV entry inh = inhibitors of Marburg virus binding or cell entry | Marburg virus pseudotyped entry inhibition, cell reporter | 300,000 tested, 1.8% active | Potency, µM (series often up to 37.8 µM), without a hit: at the highest dose activity change, negative = inhibition, actives largely listed as inhibitors | AID 540276; calls by dose curve; tested in HEK293 cells; further: potency means the concentration at half of the fitted maximal effect; on the % scale 0 is the no-effect control and ±100 the full control effect
# Starred values were filed as active, the others as inactive; i = inactive; ? = inconclusive; / = not tested or not shown; [ ] = another dose, or the depositor's remark.
SMILES,Cycloheximide cs,VACV Venus inh,Shiga inhibitor,VACV mCherry inh,Lassa entry inh,MARV entry inh
COc1ccc(C(=O)Nc2ccc(C)cn2)c(OC)c1,-2.7,-12.9%,-7.3,31.2%,0.651µM*,1.03µM*
CCCCN(C)CCN1C(=O)C2C(C(=O)Nc3ccc(OC)cc3)C3C=CC2(O3)C1C(=O)NC1CCCCC1 (centres undefined),-0.3,-26.1%,13.7,-9.1%,/,?
Cc1cc2c(c(-c3nc4ccccc4s3)c1)OC(CNC(=O)c1occc1C)C2 (centres undefined),/,7.3%,/,-9.2%,/,/
CC/C(Cc1ccccc1)=N/NC(=O)c1cccc(Br)c1,16.1,-1.0%,46.5*,i,5.3%,-13.3%
CN(C)c1ccc(C2CNC(c3ccc(Cl)c([N+](=O)[O-])c3)c3[nH]c4ccccc4c32)cc1 (centres undefined),1.8,/,32.6,/,/,/
O=C(O)c1cccc(S(=O)(=O)Nc2ccc(OCc3ccccc3)cc2)c1,-2.5,1.0%,2.4,-6.0%,16.1%[46.1 µM],0.4%[46.1 µM]
Cc1ccccc1CS(=O)(=O)c1nnc([C@H](CC(C)C)NC(=O)OC(C)(C)C)o1,20.7,/,29.7,/,-1.9%,?
CC1CC=CC2C1C(=O)N(Cc1ccccc1)C2c1ccc(F)c(Br)c1 (centres undefined),16.2,/,31.7*,/,/,/
CC(=O)NC(=S)Nc1ccc(NC(=S)NC(=O)/C=C/c2ccco2)cc1,-2.9,-6.9%,-11.7,i,?,-24.8%
CC(=O)c1ccc(Sc2ccc(C(C)=O)cc2)cc1,37.1*,-9.8%,40.0*,-4.5%,?,12.4%
O=C(Nc1ccc(Br)c(C(F)(F)F)c1)c1ccc(C(F)(F)F)cc1,36.4*,?,77.8*,?,?,?
Cc1ccc(OCCNC(=O)c2ccc(NC(=O)CC3SC(N4CCCC4)=NC3=O)cc2)cc1 (centres undefined),/,-14.2%,/,-18.5%,-1.3%,-26.2%
CC(=O)n1cc(/C=N/NC(=O)c2ccccc2O)c2ccccc21,25.7*,/,65.6*,/,/,/
COC(=O)c1ccc(C(=O)Nc2ccc(-c3nc4cc(NC(=O)c5ccc(C(=O)OC)cc5)ccc4o3)cc2)cc1,/,-3.3%,/,-7.0%,?,/
O=C(NNC(=O)C12CC3CC(CC(C3)C1)C2)c1ccccc1F,11.7,-8.8%,24.7,-8.8%,/,-0.3%[46.1 µM]
C/C(=N\NC(=O)c1nnn(-c2nonc2N)c1-c1ccccc1)c1ccccc1O,0.5,?,-16.0,2µM*,?,?
CCOc1ccc(NC(=O)Cc2ccc(NC(=O)N3CCCCc4ccccc43)cc2)cc1,/,?,/,-3.4%,7.7%[46.1 µM],/
COc1ccc(OC)c(C(C)NC(=O)C23CC4CC(CC(C4)C2)C3)c1 (centres undefined),-5.1,/,/,/,/,/
CN(CCC(=O)Nc1ccc2c(c1)OCO2)Cc1ccccc1,-1.0,-9.7%,18.2,i,11.3%,-10.1%
CCOC(=O)OC[C@H]1O[C@H](C#Cc2ccc(C)cc2C)C=C[C@@H]1OC(=O)OCC,/,/,/,/,/,4.4%[14.2 µM]
O=C(CC(Nc1ccccc1Cl)C(=O)OCC(=O)c1cccs1)c1ccccc1 (centres undefined),53.3*,/,68.7*,/,8.9%,5.5%
Cc1cc(C)nc(Nc2ccc(F)cc2)n1,10.1,-1.8%,63.7,i,?,14.2%
O=C1Nc2ccccc2N=C(c2ccccc2)c2ccccc21,19.9*,-2.7%,17.3,-14.4%,?,?
CCC1CCCCN1C(=O)CSc1nnc(-c2ccc3c(c2)OCCO3)o1 (centres undefined),26.8*,?,28.3,/,7.5%,?
O=C(NC(=S)Nc1ccc2oc(=O)ccc2c1)c1ccco1,19.1*,-3.1%,53.4*,i,-11.5%,-3.8%[46.1 µM]
SMILES,Cycloheximide cs,VACV Venus inh,Shiga inhibitor,VACV mCherry inh,Lassa entry inh,MARV entry inh
O=C(O)CCCCCn1c(SCC(=O)c2ccc(O)c(O)c2)nc2ccsc2c1=O,-3.5,-3.7%,-15.5,-12.0%,?,2.8%
Cc1ccc2nc(COc3ccccc3NC(=O)c3ccccc3F)cc(=O)n2c1,/,-18.8%,/,-23.0%,-3.7%[46.1 µM],/
COCCNC(=O)CN1CCC(NC(=O)c2ccco2)CC1,22.5*,-3.7%,49.5,-16.8%,17.0%,0.8%[46.1 µM]
Cc1nc2ccccc2c(=O)n1CCc1ccccc1,16.4*,/,52.8,/,/,/
O=C(Nc1ccc(Cl)cc1)N1CCN(c2ccc3nnc(-c4ccccc4)n3n2)CC1,/,?,/,10µM*,/,-26.4%[46.1 µM]
O=C1c2ccccc2C(=O)C1c1cc2ccccc2cn1,/,-8.2%,/,-12.9%,/,/
CC(=O)c1sc(NC(=O)c2ccc(C)c(C)c2)nc1C,47.0*,-13.3%,46.5*,i,/,/
CCc1nnc(NC(=O)c2cccnc2)s1,-4.3,8.3%,-11.3,/,-0.7%,-0.4%
COc1ccc(S(=O)(=O)NCCc2sc(-c3cccnc3)nc2C)cc1,/,-0.1%,/,3.7%,-7.4%[46.1 µM],/
CS(=O)(=O)CCC(C(=O)Nc1ccc2c(c1)OCO2)N1Cc2ccccc2C1=O (centres undefined),20.1*,/,23.1,/,/,/

# Compound activity: PubChem BioAssay, National Center for Advancing Translational Sciences (NCATS)
